# Laboratory results from PubChem BioAssay AID1508601 (ICCB-Longwood Screening Facility, Harvard Medical School, 2020).
# Screen size: about 5,700 compounds; about 85 (1%) were called active. No stated cut-off is given here; in the data, active means p53-positive nuclei above about 36% (passing the limit was not always enough); inactive means the rest. The sample as a whole holds a higher share of actives than the screen did.
# Assays:
# [1] = nuclear p53 accumulation, HPV+ cells – imaging, p53-positive nuclei imaging, 24 h, 48 h (AID 1508601); details: 24/48 h
# [2] = target: Cellular tumor antigen p53 (Homo sapiens) (UniProt P04637); assay: as above; details: 24/48 h, stronger effect = higher value
# [3] = measured here: cell number at 24 h, Library stock concentration: 3.33 mM
# [4] = measured here: cell number at 24 h, Library stock concentration: 10 mM
# [5] = measured here: cell number at 48 h, Library stock concentration: 3.33 mM
# [6] = measured here: cell number at 48 h, Library stock concentration: 10 mM
# [7] = Library stock concentration: 3.33 mM
# [8] = Library stock concentration: 10 mM
# [9] = measured here: p53 positive nuclei at 24 h, Library stock concentration: 3.33 mM
# [10] = measured here: p53 positive nuclei at 24 h, Library stock concentration: 10 mM
# Chain of Cellular tumor antigen p53 (Homo sapiens) (P04637 whole entry, looked up): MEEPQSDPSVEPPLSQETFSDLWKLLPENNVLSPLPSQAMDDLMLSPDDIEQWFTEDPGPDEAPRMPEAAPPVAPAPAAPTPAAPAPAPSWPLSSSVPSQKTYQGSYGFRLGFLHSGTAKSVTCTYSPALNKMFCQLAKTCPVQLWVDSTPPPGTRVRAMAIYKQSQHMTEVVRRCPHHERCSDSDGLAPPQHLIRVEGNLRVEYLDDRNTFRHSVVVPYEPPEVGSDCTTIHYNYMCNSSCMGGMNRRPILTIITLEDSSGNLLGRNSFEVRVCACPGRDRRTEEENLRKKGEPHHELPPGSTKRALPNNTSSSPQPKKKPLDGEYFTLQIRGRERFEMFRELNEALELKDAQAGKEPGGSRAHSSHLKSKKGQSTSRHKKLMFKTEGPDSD
smiles,measurement,setting,value
CC(C)(CO)c1cc2cc(NC(=O)C3(c4ccc5c(c4)OC(F)(F)O5)CC3)c(F)cc2n1CC(O)CO (centres undefined),"nuclei count, normalised","[1]; measured here: cell number at 24 h, Library stock concentration: 80 uM",99.2%
same,"nuclei count, normalised","[1]; measured here: cell number at 24 h, Library stock concentration: 400 uM",104%
same,"nuclei count, normalised","[1]; measured here: cell number at 24 h, Library stock concentration: 2 mM",106%
same,"nuclei count, normalised",[1]; [3],118%
same,"nuclei count, normalised",[1]; [4],113%
same,"nuclei count, normalised","[1]; measured here: cell number at 48 h, Library stock concentration: 80 uM",105%
same,"nuclei count, normalised","[1]; measured here: cell number at 48 h, Library stock concentration: 400 uM",107%
same,"nuclei count, normalised","[1]; measured here: cell number at 48 h, Library stock concentration: 2 mM",110%
same,"nuclei count, normalised",[1]; [5],120%
same,"nuclei count, normalised",[1]; [6],111%
same,"p53-positive nuclei, normalised",[2]; Library stock concentration: 80 uM,0.0351% (inactive)
same,"p53-positive nuclei, normalised",[2]; Library stock concentration: 400 uM,0.0964% (inactive)
same,"p53-positive nuclei, normalised",[2]; Library stock concentration: 2 mM,-0.0537% (inactive)
same,"p53-positive nuclei, normalised",[2]; [7],-0.0559% (inactive)
same,"p53-positive nuclei, normalised",[2]; [8],0.115% (inactive)
same,"p53-positive nuclei, normalised","[2]; measured here: p53 positive nuclei at 24 h, Library stock concentration: 80 uM",0.0925%
same,"p53-positive nuclei, normalised","[2]; measured here: p53 positive nuclei at 24 h, Library stock concentration: 400 uM",0.0862%
same,"p53-positive nuclei, normalised","[2]; measured here: p53 positive nuclei at 24 h, Library stock concentration: 2 mM",-0.0708%
same,"p53-positive nuclei, normalised",[2]; [9],-0.244%
same,"p53-positive nuclei, normalised",[2]; [10],0.119%
O=C(c1cc(-c2cncnc2)nc2cc(F)ccc12)N1CCCC1Cc1cccnc1 (centres undefined),"nuclei count, normalised","[1]; measured here: cell number at 24 h, concentration not given here",109%
same,"nuclei count, normalised","[1]; measured here: cell number at 48 h, concentration not given here",110%
same,"p53-positive nuclei, normalised",[2]; concentration not given here,0.0107% (inactive)
same,"p53-positive nuclei, normalised","[2]; measured here: p53 positive nuclei at 24 h, concentration not given here",0.143%
O=C1CN2Cc3c(ccc(Cl)c3Cl)N=C2N1,"nuclei count, normalised","[1]; measured here: cell number at 24 h, Library stock concentration: 46 uM",88.7%
same,"nuclei count, normalised","[1]; measured here: cell number at 24 h, Library stock concentration: 278 uM",80.4%
same,"nuclei count, normalised","[1]; measured here: cell number at 24 h, Library stock concentration: 1.67 mM",83.9%
same,"nuclei count, normalised",[1]; [3],57.2%
same,"nuclei count, normalised",[1]; [4],75.8%
same,"nuclei count, normalised","[1]; measured here: cell number at 48 h, Library stock concentration: 46 uM",45.1%
same,"nuclei count, normalised","[1]; measured here: cell number at 48 h, Library stock concentration: 278 uM",38.3%
same,"nuclei count, normalised","[1]; measured here: cell number at 48 h, Library stock concentration: 1.67 mM",40.9%
same,"nuclei count, normalised",[1]; [5],24.8%
same,"nuclei count, normalised",[1]; [6],40.2%
same,"p53-positive nuclei, normalised",[2]; Library stock concentration: 46 uM,85.8% (active)
same,"p53-positive nuclei, normalised",[2]; Library stock concentration: 278 uM,88.2% (active)
same,"p53-positive nuclei, normalised",[2]; Library stock concentration: 1.67 mM,89.8% (active)
same,"p53-positive nuclei, normalised",[2]; [7],84.4% (active)
same,"p53-positive nuclei, normalised",[2]; [8],87% (active)
same,"p53-positive nuclei, normalised","[2]; measured here: p53 positive nuclei at 24 h, Library stock concentration: 46 uM",5.38%
same,"p53-positive nuclei, normalised","[2]; measured here: p53 positive nuclei at 24 h, Library stock concentration: 278 uM",6.86%
same,"p53-positive nuclei, normalised","[2]; measured here: p53 positive nuclei at 24 h, Library stock concentration: 1.67 mM",6.48%
same,"p53-positive nuclei, normalised",[2]; [9],11%
same,"p53-positive nuclei, normalised",[2]; [10],6.76%
